In PubChem BioAssay AID1159580 (chemical genetic matrix, 2015):
Screen size: about 5,500 compounds; about 2,000 (36%) were called active. Another 18% or so got no clear call; they are omitted. Rule as the data show it: active = normalized growth mostly below about 0.91 (no sharp cut-off); inconclusive = no clear call, values can overlap the other calls; inactive = mostly above about 0.92. This is one part of the list.

Assay: chemical genetic growth profiling, strain panel (AID 1159580);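 also: tested at 20 µM; growth read once vehicle control cultures reached saturation at 30 °C; 1 = growth at the plate median or of vehicle wells; lower values mean less growth of the strain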
Conditions: S. cerevisiae deletion strains, growth OD

Measured: normalized growth

Clc1ccccc1N/N=C\Cc1nnnn1-c1ccccc1
active: locus YGR092W, strain DBF2, active compounds read low 0.282 | locus YOR061W, strain CKA2, active compounds read low 0.567
inactive: locus YAR019C, strain CDC15, active compounds read low 0.982 | locus YBL105C, strain PKC1, active compounds read low 0.966 | locus YBR135W, strain CKS1, active compounds read low 0.962 | locus YBR136W, strain MEC1, active compounds read low 0.966 | locus YBR160W, strain CDC28, active compounds read low 0.97 | locus YDL017W, strain CDC7, active compounds read low 0.98 | locus YDL028C, strain MPS1, active compounds read low 0.972 | locus YDL101C, strain DUN1, active compounds read low 0.976 | locus YDL108W, strain KIN28, active compounds read low 0.974 | locus YDL132W, strain cdc53, active compounds read low 0.953 | locus YDL214C, strain PRR2, active compounds read low 0.904 | locus YDR052C, strain DBF4, active compounds read low 0.974 | locus YDR054C, strain cdc34, active compounds read low 0.96 | locus YDR226W, strain ADK1, active compounds read low 0.972 | locus YDR477W, strain SNF1, active compounds read low 0.898 | locus YER123W, strain YCK3, active compounds read low 0.729 | locus YER133W, strain GLC7, active compounds read low 0.91 | locus YFL009W, strain cdc4, active compounds read low 0.965 | locus YFL029C, strain CAK1, active compounds read low 0.966 | locus YFR003C, strain YPI1, active compounds read low 0.97 | locus YFR019W, strain FAB1, active compounds read low 0.831 | locus YFR028C, strain CDC14, active compounds read low 0.957 | locus YGR040W, strain KSS1, active compounds read low 0.91 | locus YGR052W, strain FMP48, active compounds read low 0.827 | locus YHR030C, strain SLT2, active compounds read low 0.924 | locus YHR079C, strain IRE1, active compounds read low 0.85 | locus YHR082C, strain KSP1, active compounds read low 0.951 | locus YHR205W, strain SCH9, active compounds read low 0.863 | locus YIL147C, strain SLN1, active compounds read low 0.971 | locus YJL095W, strain BCK1, active compounds read low 0.716 | locus YJL128C, strain PBS2, active compounds read low 0.951 | locus YJL157C, strain FAR1, active compounds read low 0.893 | locus YJR016C, strain ILV3, active compounds read low 0.96 | locus YJR066W, strain TOR1 (second series), active compounds read low 0.774 | locus YJR066W, strain TOR1, active compounds read low 0.888 | locus YKL048C, strain ELM1, active compounds read low 0.92 | locus YKL067W, strain YNK1, active compounds read low 0.89 | locus YKL101W, strain HSL1, active compounds read low 0.889 | locus YKL193C, strain SDS22, active compounds read low 0.966 | locus YKL203C, strain TOR2, active compounds read low 0.929 | locus YLR113W, strain HOG1, active compounds read low 0.923 | locus YLR133W, strain CKI1, active compounds read low 0.888 | locus YLR403W, strain SFP1, active compounds read low 0.814 | locus YML070W, strain DAK1, active compounds read low 0.787 | locus YMR001C, strain CDC5, active compounds read low 0.967 | locus YMR205C, strain PFK2 (second series), active compounds read low 0.92 | locus YMR277W, strain FCP1, active compounds read low 0.969 | locus YNL006W, strain LST8, active compounds read low 0.98 | locus YNL020C, strain ARK1, active compounds read low 0.878 | locus YNL161W, strain CBK1, active compounds read low 0.974 | locus YNL183C, strain NPR1, active compounds read low 0.89 | locus YNL207W, strain RIO2, active compounds read low 0.958 | locus YNL222W, strain SSU72, active compounds read low 0.973 | locus YNL307C, strain MCK1 (second series), active compounds read low 0.669 | locus YOL078W, strain AVO1, active compounds read low 0.962 | locus YOL136C, strain PFK27, active compounds read low 0.795 | locus YOR119C, strain RIO1, active compounds read low 0.924 | locus YOR231W, strain MKK1, active compounds read low 0.845 | locus YOR329C, strain SCD5, active compounds read low 0.971 | locus YPL031C, strain PHO85, active compounds read low 0.853 | locus YPL153C, strain RAD53, active compounds read low 0.832 | locus YPL204W, strain HRR25, active compounds read low 0.818 | locus YPL209C, strain IPL1, active compounds read low 0.967 | locus YPL256C, strain CLN2, active compounds read low 0.99 | locus YPR025C, strain CCL1, active compounds read low 0.973 | locus YPR106W, strain ISR1, active compounds read low 0.98 | locus YPR111W, strain DBF20, active compounds read low 0.963 | strain NNK1, active compounds read low 0.992 | strain TSCII, active compounds read low 0.963
